A1 inh: inhibitors of the anti-apoptotic protein A1, read as caspase activation; MEF A1-2A-BIM cells, Caspase-Glo 3/7 luminescence, 3 h; percent of clofoctol response, vehicle zero; caspase activation, % (no concentration beside the values); 0.066% of 330,000 active;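 active means over half of replicate activation scores above 10%, or exactly half above 10 with the replicate mean above 10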
ARNT-TACC3 inh: disrupts binding between human ARNT and TACC3; Q9Y6A5; AlphaScreen His-ARNT PAS-B/GST-TACC3 binding, luminescence; TACC3 fragment carries E629A point mutation; inhibition, % at 9.99 µM; 0.66% of 390,000 active; AID 623870;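 active means mean inhibition of replicates at least 50% and at least half of replicates each reaching 50%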;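 further: 0% = complete ARNT plus TACC3 wells and 100% = ARNT alone without TACC3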
aDG glyco act: increases alpha dystroglycan glycosylation; Pro5-aDG cells, alpha-DG glycosylation AlphaScreen (IIH6); 0% Pro5, 100% B10-LARGE cell signal; AID 624168; 0.22% of 360,000 active; activation, % at 10 µM;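 active means activation of at least 8% versus controls, or a plate z-score of at least 8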;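 further: Pro5 are CHO cells carrying HIG-tagged alpha-DG that lacks glycosylation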
SUMO Mot1 rescue: inhibitors of SUMOylation pathway: yeast Mot1-301 growth rescue; 1% of 320,000 active; growth rescue, % at 18.8 µM; AID 2716; S. cerevisiae Mot1-301 growth rescue, ATP luminescence, 38.5C; percent above DMSO median, 100 means doubled;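 active means every valid replicate shows activation above 250% relative to neutral control wells; inactive means the rest, any valid replicate at or below 250%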;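 further: OY570 slx delta 5 strain wells were the positive control but not used for scaling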
AI-2 QS mod: modulators of Vibrio harveyi AI-2 quorum sensing system | 0.4% of 300,000 active | activity change, % at 7.5 µM | Vibrio harveyi JMH597 AI-2 luminescence/OD600 ratio, 9 h; active compounds read low; strain lacks LuxN and CqsS sensors; 0 = neutral-control median; in the data active means activity change below about -75%, passing the limit was not always enough;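 further: luminescence divided by OD600 gain over 9 h not by final OD600 alone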
Yeast Mot1 SUMO: SUMO pathway inhibitors in yeast Mot1-301 growth | S. cerevisiae Mot1-301 galactose growth, ATP luminescence, 24 h; -100 = growth of slx-deleted rescue strain | growth activity, percent, % at 42 µM | shares compounds with SUMO Mot1 rescue | 2,300 tested, under 10 active | AID 493004;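 active means Signal drops as the depositor expects, and the fitted half-maximal dose is no more than ten times the top valid tested dose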;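 further: more negative values mean stronger growth rescue toward the control strain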
* hit, by the source's call; x = no result given; + = active, no number; [ ] = another dose, or the depositor's remark. Most compounds without a hit are left out; they make up all but 1.8% or so of the library.

SMILES	A1 inh	ARNT-TACC3 inh	aDG glyco act	SUMO Mot1 rescue	AI-2 QS mod	Yeast Mot1 SUMO
Cc1ccc(S(=O)(=O)N2CCN(C(=O)CC(C)n3cncn3)CC2)cc1 (stereo not given)	0	-7	0	-25	23	x
O=C(C[C@H]1C=C[C@@H](NS(=O)(=O)c2ccc(F)cc2)[C@@H](CO)O1)NC1CCCCC1	x	4	x	x	x	x
Oc1ccccc1-c1nnc(COc2ccc(Cl)cc2Cl)o1	-2	x	0	11	16	x
CCOC(=O)c1cc2c(c(-c3cccc(-c4cccc(OC)c4)c3)n1)[C@H](CCO)N(S(=O)C(C)(C)C)C2 (stereo not given in full)	x	-6	x	x	x	x
Cc1sc2nc(C)n(/N=C/c3ccccc3)c(=O)c2c1C	0	-5	0	4	-1	x
COc1ccc(NC(=O)Nc2ccc3c(c2)[C@H]2C[C@@H](CC(=O)N[C@@H](C)c4ccccc4)O[C@H](CO)[C@H]2O3)cc1	x	-13	x	x	x	x
CC(=O)/C(N)=N/Nc1cccc(Cl)c1	0	3	0	437*	2	-1
Cc1c(C(=O)Nc2cccc(F)c2)cnn1-c1ccccc1	-3	8	0	805*	5	-1
O=C(/C(=N\Nc1ccc(Br)cc1)Sc1nnnn1-c1ccccc1)c1ccccc1	1	-2	0	739*	9	0
Cc1cc(C)n(-c2nc3ccccc3nc2N2CCN(C(=O)c3ccccc3)CC2)n1	-1	-12	0	497*	2	-1
COCOCCn1cc(CN2CCS(=O)(=O)N(Cc3ccc(-c4ccc(OC)c(OC)c4)cc3)C(C)C2=O)nn1 (stereo not given)	x	x	0	x	x	x
O=C(O)Cc1ccccc1C(=O)O	0	-1	0	10	9	x
CCN(CC(=O)Nc1ccccc1C(F)(F)F)C(=O)c1oc2ccc(OC)cc2c1C	1	-2	0	55	23	x
CCCCCC(=O)Nc1ccc(-c2csc(N)n2)cc1	-1	-5	0	471*	13	-1
CCN(CC(=O)NCc1ccc(Cl)cc1)C(=O)/C=C/c1ccc(C#N)cc1	1	11	0	821*	15	1
Cc1ccc(C(=O)NCCNC(=O)c2ccc(C)nc2)cc1	-1	4	0	13	24	x
CC(C)(CNC(=O)c1cccs1)CNC(=O)c1cccs1	1	-5	0	667*	2	0
CCOc1ccccc1-n1c(SCC(=O)Nc2ccccc2C(=O)O)nc2ccccc2c1=O	0	3	0	-2	8	x
O=[N+]([O-])c1ccc(NN=Cc2ccccc2O)nc1	x	8	0	x	x	x
CCc1cccc(OCC(=O)Nc2ccc(C)c(S(=O)(=O)N3CCCCCC3)c2)c1	0	-1	0	15	36	x
O=C(CSc1nc(-c2ccccc2)cc(=O)[nH]1)Nc1ccc(Br)cc1	-1	-6	0	423*	0	-1
Cc1cccc(CS(=O)(=O)Cc2ccc(C(=O)NCC3CCCO3)o2)c1 (stereo not given)	0	-11	0	667*	-1	1
CC(OC(=O)/C(C#N)=C/c1ccco1)C(=O)N(C)c1ccccc1 (stereo not given)	1	-6	0	1	x	x
CCn1nc(CC(=O)Nc2ccc(-n3cnnn3)c(C)c2)c2ccccc2c1=O	0	x	0	724*	16	1
O=S(=O)(NCc1cccc(C(F)(F)F)c1)NCc1ccccc1F	0	x	0	+	13	1
SMILES	A1 inh	ARNT-TACC3 inh	aDG glyco act	SUMO Mot1 rescue	AI-2 QS mod	Yeast Mot1 SUMO
CC(=O)N(C)C[C@@H]1Oc2ncc(-c3cncnc3)cc2C(=O)N([C@H](C)CO)C[C@H]1C	x	-5	x	x	x	x
Cn1c(=O)c2cc(S(=O)(=O)NCCC(=O)NC3CCCCCC3)ccc2n(C)c1=O	0	7	0	-4	28	x
COc1ccccc1N1CCN(C(=O)C2CCN(S(=O)(=O)c3ccc(C)cc3)CC2)CC1	1	-2	0	989*	27	0
CCCN1C(=O)c2ccccc2NC1c1ccc(C)cc1 (stereo not given)	0	-10	0	458*	15	1
COc1ccccc1NC(=S)N(Cc1ccccc1)Cc1cccs1	0	-2	0	+	36	0
COC(=O)[C@@H](NC(=O)Nc1ccc(S(N)(=O)=O)cc1)C(C)C	0	-7	0	373*	-2	0
CN(C(=O)COC(=O)c1cc(-c2ccccc2Cl)nc2ccccc12)C1CCS(=O)(=O)C1 (stereo not given)	0	-6	0	-1	5	x
CCNc1nc(Oc2ccc(C#N)cc2)cc(C(F)(F)F)n1	1	0	2	6	7	x
CCc1nn(C)c(N)c1C	0	-4	0	392*	9	0
Cc1cc(C)n(S(=O)(=O)c2ccc(F)cc2)n1	1	-7	0	-7	27	x
CN(C(=O)COC(=O)c1cc(-c2ccc(Cl)s2)nc2ccccc12)C1CCS(=O)(=O)C1 (stereo not given)	-1	2	0	511*	20	1
Cn1c(-c2ccc3c(c2)OCO3)cnc1NC(=O)CCC(=O)NCCc1ccccc1	0	38	0	676*	11	-1
COc1ccc2[nH]c(=O)c(CN(C(=O)c3ccccn3)c3ccccc3)cc2c1	0	-1	0	+	9	1
Nc1ncnc2c1ncn2[C@H]1C[C@H](O)[C@@H](CO)O1	0	-27	0	-11	x	x
CC(=O)Nc1ccc(S(=O)(=O)N(C)CC(=O)Nc2ccc(Br)cc2F)cc1	1	25	0	513*	13	0
O=C(Oc1ccc2c(c1)OCO2)c1cccs1	0	x	0	478*	21	1
O=C(O)C1CCCN1C(=O)c1cncc(Br)c1 (stereo not given)	-1	-7	0	+	40	1
CC1CN(CCCOc2ccc([N+](=O)[O-])cc2)CC(C)O1 (stereo not given)	0	-4	0	463*	20	1
COc1ccccc1Nc1nc(N)nc(CN2CCOCC2)n1	0	36	0	1	14	x
CN=C1SC(CC(=O)Nc2sc3c(c2C#N)CCCC3)C(=O)N1C (stereo not given)	0	-5	0	364*	30	0
CC1C/C(=C/c2ccncc2)C(=O)/C(=C/c2ccncc2)C1 (stereo not given)	0	11	0	8	-15	x
CCOc1ccccc1N(CC(=O)Nc1ccccc1C(=O)O)S(C)(=O)=O	1	3	0	9	20	x
O=C(CCCNC(=O)/C(=C/c1ccccc1F)NC(=O)c1ccccc1)OCc1ccccc1	1	-6	0	496*	28	1
O=c1/c(=C/c2ccco2)sc2nc(-c3ccccc3Br)nn12	1	x	0	381*	x	1
COc1ccc(CN2CCN(C(=O)c3cc(-c4cccnc4)nc4ccc(Cl)cc34)CC2)c(OC)c1OC	0	2	-1	510*	-9	0

Screening data: PubChem BioAssay, several laboratories
